{"source": "PubChem BioAssay (NCI)", "key": {"[1]": {"assay": "NCI Yeast Anticancer Drug Screen. Data for the rad52 strain (AID 147);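 also: 0% = growth of vehicle-treated control cultures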", "details": "S. cerevisiae rad52 mutant growth inhibition, active compounds read high", "outline": "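Growth of repair-deficient yeast cells was compared between compound-treated and vehicle-treated cultures to give percent inhibition.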"}, "[2]": {"assay": "NCI Yeast Anticancer Drug Screen. Data for the wt1 strain (AID 149);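 also: 0% = growth of vehicle-treated wt1 cultures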", "details": "S. cerevisiae wt1 strain (SPY 50644) growth inhibition, active compounds read high", "outline": "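wt1 strain grown with compound or vehicle; inhibition taken from the growth difference.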"}, "[3]": {"assay": "NCI Yeast Anticancer Drug Screen. Data for the rad50EPP+ strain (AID 151);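 also: 0% = growth of vehicle-treated control cultures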", "details": "S. cerevisiae rad50 mutant strain, active compounds read high", "outline": "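Measured: growth inhibition of rad50EPP+ yeast. Reference: vehicle-treated controls. Screen uses strains with defined genetic alterations in DNA damage repair or cell cycle control.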"}, "[4]": {"assay": "NCI Yeast Anticancer Drug Screen. Data for the rad50 strain (AID 155);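 also: 0% = growth of vehicle-only cultures of the same strain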", "details": "S. cerevisiae rad50 strain growth inhibition, active compounds read high", "outline": "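DNA repair mutant yeast, compound exposure, growth read-out; inhibition is taken relative to vehicle.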"}, "[5]": {"assay": "NCI Yeast Anticancer Drug Screen. Data for the mec2-1 strain (AID 157)", "details": "S. cerevisiae mec2-1 strain, active compounds read high", "outline": "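Compounds were applied to mec2-1 yeast cells. Their growth was then compared with that of vehicle-treated cultures to give growth inhibition.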"}, "[6]": {"assay": "NCI Yeast Anticancer Drug Screen. Data for the rad14 strain (AID 159);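 also: 0% = growth of vehicle-treated control cultures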", "details": "S. cerevisiae rad14 strain growth inhibition, active compounds read high", "outline": "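DNA repair-defective yeast, compound-exposed; % growth inhibition derived by comparison with vehicle-treated controls.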"}, "[7]": {"assay": "NCI Yeast Anticancer Drug Screen. Data for the sgs1 mgt1 strain (AID 161);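 also: 0% = growth of cultures given vehicle only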", "details": "S. cerevisiae sgs1 mgt1 strain, active compounds read high", "outline": "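Yeast cells carrying a defined DNA-repair defect were exposed to test compounds. Growth inhibition was measured relative to vehicle-treated controls.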"}, "[8]": {"assay": "NCI Yeast Anticancer Drug Screen. Data for the CLN2oe strain (AID 163);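 also: 0% = growth of vehicle-only control cultures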", "details": "S. cerevisiae CLN2oe strain, active compounds read high", "outline": "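Cells of an engineered yeast line with disturbed cell-cycle regulation are treated with compound. Inhibition of growth is then calculated relative to the vehicle-treated reference.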"}, "[9]": {"assay": "NCI Yeast Anticancer Drug Screen. Data for the cln2 rad14 strain (AID 165);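 also: 0% = growth equal to vehicle treated cultures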", "details": "S. cerevisiae cln2 rad14 strain, active compounds read high", "outline": "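Strain: cln2 rad14 yeast, altered in cell cycle control and DNA damage repair. Read-out: growth inhibition vs vehicle.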"}, "[10]": {"assay": "NCI Yeast Anticancer Drug Screen. Data for the bub3 strain (AID 167)", "details": "S. cerevisiae bub3 mutant strain, active compounds read high", "outline": "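In this screen, a yeast mutant lacking normal mitotic checkpoint function is challenged with compound. Relative growth versus vehicle gives the inhibition value.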"}, "[11]": {"assay": "NCI Yeast Anticancer Drug Screen. Data for the wt2 strain (AID 169);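 also: 0% = growth of vehicle-treated yeast cultures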", "details": "S. cerevisiae wt2 strain growth inhibition, active compounds read high", "outline": "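Growth of compound-treated yeast is measured and expressed as inhibition relative to vehicle-only controls.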"}, "[12]": {"assay": "NCI Yeast Anticancer Drug Screen. Data for the mlh1 strain (AID 171);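 also: 0% = growth of vehicle-treated control cultures of the same strain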", "details": "S. cerevisiae mlh1 strain growth inhibition, active compounds read high", "outline": "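Test agents were incubated with yeast bearing a defined DNA damage repair or cell cycle control alteration; values are growth inhibition normalised to vehicle-treated cultures.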"}, "[13]": {"assay": "NCI Yeast Anticancer Drug Screen. Data for the sgs1 strain (AID 173);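 also: 0% = growth of vehicle-only control cultures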", "details": "S. cerevisiae sgs1 mutant, active compounds read high", "outline": "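Strain with an altered DNA repair or cell cycle pathway exposed to compound. Growth then measured. Value = inhibition versus vehicle control.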"}, "[14]": {"assay": "NCI Yeast Anticancer Drug Screen. Data for the mlh1 rad18 strain (AID 175)", "details": "S. cerevisiae mlh1 rad18 strain growth inhibition, active compounds read high", "outline": "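A repair-deficient yeast strain is exposed to test compound, and growth is scored relative to vehicle-treated controls.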"}, "[15]": {"assay": "NCI Yeast Anticancer Drug Screen. Data for the rad18 strain (AID 177)", "details": "S. cerevisiae rad18 mutant growth inhibition, active compounds read high", "outline": "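DNA-repair-defective yeast; compound treatment; growth inhibition scored against vehicle.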"}, "[16]": {"details": "at 5.0 µM (retest, dose inferred, filed as 0.5)"}, "[17]": {"details": "at 50.0 µM (retest, dose inferred, filed as 5.0)"}}, "note": "About 79,000 compounds went through this panel and 15% of them were active in at least one assay; those are over-represented in the sample as a whole. Unmarked numbers belong to inactive results. Active and inactive are the calls of the source. Rule as the data show it: active = growth inhibition above about 70%; inactive = the rest.", "data": [{"smiles": "CCOP1(=O)C=C(Sc2ccc([N+](=O)[O-])cc2[N+](=O)[O-])C(C)(C)O1", "note": "(stereo not drawn)", "values": [{"measurement": "growth inhibition", "setting": "[1]; at 1.2 µM", "value": 2, "unit": "%"}, {"measurement": "growth inhibition", "setting": "[1]; at 3.7 µM", "value": 6, "unit": "%"}, {"measurement": "growth inhibition", "setting": "[1]; at 11.0 µM", "value": 16, "unit": "%"}, {"measurement": "growth inhibition", "setting": "[1]; at 33.0 µM", "value": 39, "unit": "%"}, {"measurement": "growth inhibition", "setting": "[1]; at 100.0 µM", "value": "84% (active)"}, {"measurement": "growth inhibition", "setting": "[2]; at 1.2 µM", "value": 2, "unit": "%"}, {"measurement": "growth inhibition", "setting": "[2]; at 3.7 µM", "value": 2, "unit": "%"}, {"measurement": "growth inhibition", "setting": "[2]; at 11.0 µM", "value": 6, "unit": "%"}, {"measurement": "growth inhibition", "setting": "[2]; at 33.0 µM", "value": 4, "unit": "%"}, {"measurement": "growth inhibition", "setting": "[2]; at 100.0 µM", "value": 31, "unit": "%"}, {"measurement": "growth inhibition", "setting": "[3]; at 1.2 µM", "value": -4, "unit": "%"}, {"measurement": "growth inhibition", "setting": "[3]; at 3.7 µM", "value": -3, "unit": "%"}, {"measurement": "growth inhibition", "setting": "[3]; at 11.0 µM", "value": -2, "unit": "%"}, {"measurement": "growth inhibition", "setting": "[3]; at 33.0 µM", "value": 13, "unit": "%"}, {"measurement": "growth inhibition", "setting": "[3]; at 100.0 µM", "value": 53, "unit": "%"}, {"measurement": "growth inhibition", "setting": "[4]; at 1.2 µM", "value": 2, "unit": "%"}, {"measurement": "growth inhibition", "setting": "[4]; at 3.7 µM", "value": 9, "unit": "%"}, {"measurement": "growth inhibition", "setting": "[4]; [16]", "value": 28, "unit": "%"}, {"measurement": "growth inhibition", "setting": "[4]; at 11.0 µM", "value": 16, "unit": "%"}, {"measurement": "growth inhibition", "setting": "[4]; at 33.0 µM", "value": 37, "unit": "%"}, {"measurement": "growth inhibition", "setting": "[4]; [17]", "value": 40, "unit": "%"}, {"measurement": "growth inhibition", "setting": "[4]; at 50.0 µM", "value": 51.4, "unit": "%"}, {"measurement": "growth inhibition", "setting": "[4]; at 100.0 µM", "value": "83% (active)"}, {"measurement": "growth inhibition", "setting": "[5]; at 1.2 µM", "value": 7, "unit": "%"}, {"measurement": "growth inhibition", "setting": "[5]; at 3.7 µM", "value": 12, "unit": "%"}, {"measurement": "growth inhibition", "setting": "[5]; [16]", "value": 27, "unit": "%"}, {"measurement": "growth inhibition", "setting": "[5]; at 11.0 µM", "value": 18, "unit": "%"}, {"measurement": "growth inhibition", "setting": "[5]; at 33.0 µM", "value": 41, "unit": "%"}, {"measurement": "growth inhibition", "setting": "[5]; [17]", "value": 41, "unit": "%"}, {"measurement": "growth inhibition", "setting": "[5]; at 50.0 µM", "value": 8.65, "unit": "%"}, {"measurement": "growth inhibition", "setting": "[5]; at 100.0 µM", "value": "87% (active)"}, {"measurement": "growth inhibition", "setting": "[6]; at 1.2 µM", "value": 1, "unit": "%"}, {"measurement": "growth inhibition", "setting": "[6]; at 3.7 µM", "value": 3, "unit": "%"}, {"measurement": "growth inhibition", "setting": "[6]; at 11.0 µM", "value": 9, "unit": "%"}, {"measurement": "growth inhibition", "setting": "[6]; at 33.0 µM", "value": 20, "unit": "%"}, {"measurement": "growth inhibition", "setting": "[6]; at 100.0 µM", "value": 43, "unit": "%"}, {"measurement": "growth inhibition", "setting": "[7]; [16]", "value": 23, "unit": "%"}, {"measurement": "growth inhibition", "setting": "[7]; [17]", "value": 38, "unit": "%"}, {"measurement": "growth inhibition", "setting": "[7]; at 50.0 µM", "value": 33, "unit": "%"}, {"measurement": "growth inhibition", "setting": "[8]; at 1.2 µM", "value": 3, "unit": "%"}, {"measurement": "growth inhibition", "setting": "[8]; at 3.7 µM", "value": 0, "unit": "%"}, {"measurement": "growth inhibition", "setting": "[8]; at 11.0 µM", "value": 1, "unit": "%"}, {"measurement": "growth inhibition", "setting": "[8]; at 33.0 µM", "value": 11, "unit": "%"}, {"measurement": "growth inhibition", "setting": "[8]; at 100.0 µM", "value": 37, "unit": "%"}, {"measurement": "growth inhibition", "setting": "[9]; [16]", "value": 7, "unit": "%"}, {"measurement": "growth inhibition", "setting": "[9]; [17]", "value": 44, "unit": "%"}, {"measurement": "growth inhibition", "setting": "[9]; at 50.0 µM", "value": 26.1, "unit": "%"}, {"measurement": "growth inhibition", "setting": "[10]; at 1.2 µM", "value": 5, "unit": "%"}, {"measurement": "growth inhibition", "setting": "[10]; at 3.7 µM", "value": 7, "unit": "%"}, {"measurement": "growth inhibition", "setting": "[10]; [16]", "value": 11, "unit": "%"}, {"measurement": "growth inhibition", "setting": "[10]; at 11.0 µM", "value": 16, "unit": "%"}, {"measurement": "growth inhibition", "setting": "[10]; at 33.0 µM", "value": 40, "unit": "%"}, {"measurement": "growth inhibition", "setting": "[10]; [17]", "value": 31, "unit": "%"}, {"measurement": "growth inhibition", "setting": "[10]; at 50.0 µM", "value": 1.9, "unit": "%"}, {"measurement": "growth inhibition", "setting": "[10]; at 100.0 µM", "value": "92% (active)"}, {"measurement": "growth inhibition", "setting": "[11]; at 1.2 µM", "value": 4, "unit": "%"}, {"measurement": "growth inhibition", "setting": "[11]; at 3.7 µM", "value": 8, "unit": "%"}, {"measurement": "growth inhibition", "setting": "[11]; at 11.0 µM", "value": 12, "unit": "%"}, {"measurement": "growth inhibition", "setting": "[11]; at 33.0 µM", "value": 25, "unit": "%"}, {"measurement": "growth inhibition", "setting": "[11]; at 100.0 µM", "value": "72% (active)"}, {"measurement": "growth inhibition", "setting": "[12]; at 1.2 µM", "value": 3, "unit": "%"}, {"measurement": "growth inhibition", "setting": "[12]; at 3.7 µM", "value": 7, "unit": "%"}, {"measurement": "growth inhibition", "setting": "[12]; at 11.0 µM", "value": 14, "unit": "%"}, {"measurement": "growth inhibition", "setting": "[12]; at 33.0 µM", "value": 31, "unit": "%"}, {"measurement": "growth inhibition", "setting": "[12]; at 100.0 µM", "value": "83% (active)"}, {"measurement": "growth inhibition", "setting": "[13]; at 1.2 µM", "value": 3, "unit": "%"}, {"measurement": "growth inhibition", "setting": "[13]; at 3.7 µM", "value": 6, "unit": "%"}, {"measurement": "growth inhibition", "setting": "[13]; at 11.0 µM", "value": 13, "unit": "%"}, {"measurement": "growth inhibition", "setting": "[13]; at 33.0 µM", "value": 37, "unit": "%"}, {"measurement": "growth inhibition", "setting": "[13]; at 100.0 µM", "value": "84% (active)"}, {"measurement": "growth inhibition", "setting": "[14]; [16]", "value": 25, "unit": "%"}, {"measurement": "growth inhibition", "setting": "[14]; [17]", "value": 60, "unit": "%"}, {"measurement": "growth inhibition", "setting": "[14]; at 50.0 µM", "value": 42.2, "unit": "%"}, {"measurement": "growth inhibition", "setting": "[15]; at 1.2 µM", "value": 0, "unit": "%"}, {"measurement": "growth inhibition", "setting": "[15]; at 3.7 µM", "value": 9, "unit": "%"}, {"measurement": "growth inhibition", "setting": "[15]; at 11.0 µM", "value": 28, "unit": "%"}, {"measurement": "growth inhibition", "setting": "[15]; at 33.0 µM", "value": 66, "unit": "%"}, {"measurement": "growth inhibition", "setting": "[15]; at 100.0 µM", "value": "92% (active)"}]}]}
